From PubChem BioAssay
Calls of active or inactive are those of the source.

Key:
Albumin (Bos taurus) = Albumin (Bos taurus) (UniProt P02769); test: bovine serum albumin binders on microarray, profiling panel, artefact control for SMM control protein annotation, biochemical, small-molecule microarray, Alexa647 label, 635/667 nm fluorescence (AID 1118); settings: BSA-A647 binding, fluorescence 635 nm, higher = more signal;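 also: score merges 667 nm emission intensity and signal-to-noise per printed compound spot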
[1] = small-molecule microarray binders of probe aXIP, primary screen, biochemical, NeuroSMM set, 635/667 nm fluorescence (AID 1119); settings: higher = more signal, called active from +8 up or from −8 down;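 also: probe is the protein aXip251-270 applied at 1 µg/mL to compound-printed slides; binding of probe to printed compounds measured as 667 nm fluorescence plus signal to noise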
[2] = small-molecule binders of probe aNOTCH3, primary screen, biochemical, small-molecule microarray, 635/667 nm fluorescence (AID 1120); settings: higher = more signal;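 also: probe is a biotin-tagged antibody raised against NOTCH3 rather than NOTCH3 protein; score merges spot fluorescence near 667 nm with spot signal to noise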
[3] = small-molecule binders of probe aNOTCH2, primary screen, biochemical, small-molecule microarray, 635/667 nm fluorescence (AID 1121); settings: higher = more signal;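 also: score merges feature fluorescence read at 667 nm with its signal to noise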
[4] = target: Carbonic anhydrase 2 (Homo sapiens) (UniProt P00918); test: CAII small-molecule binders, profiling panel, biochemical, small-molecule microarray, Alexa647-labelled CAII (AID 1122); settings: CAII-A647 binding fluorescence, higher = more signal
[5] = COS7 lysate on small-molecule microarray, probe aHis, 635 nm (AID 1123); settings: COS7 cell lysate, fluorescence, higher = more signal;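 also: z-score combines 667nm fluorescence intensity with signal-to-noise per printed compound spot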
[6] = compound binding in COS7 lysate, probe aLAP1, primary screen, cell lysate, small-molecule microarray (AID 1124); settings: probe aLAP1, fluorescence, higher = more signal;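 also: lysate comes from COS7 cells expressing LAP1 and is applied at 0.3 µg/mL; score merges spot fluorescence near 667 nm with signal-to-noise over triplicate slides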
Sam68 (KHDRBS1) = test: Sam68 small-molecule binders, primary screen, biochemical, small-molecule microarray, 635 nm fluorescence (AID 1125); settings: small-molecule microarray binding, higher = more signal;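 also: score merges 667 nm channel intensity with signal to noise over triplicate slides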
[7] = system: Chordin-like protein 2 (CHRDL2); test: CHRDL2 small-molecule binders, primary screen, biochemical, small-molecule microarray, 635 nm fluorescence (AID 1126); settings: small-molecule microarray binding, fluorescence 635 nm; higher = more signal;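 also: printed compound slides probed with Chrdl2 protein at 4 µg/mL for 1 h at 4 C; score merges 667 nm emission intensity with signal to noise over three replicate slides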
[8] = target: Concanavalin-A (Canavalia ensiformis) (UniProt P02866); test: ConA small-molecule binders, primary screen, artefact control for SMM control protein annotation, biochemical, small-molecule microarray, Alexa647 label, 635 nm (AID 1127); settings: ConA-A647 binding fluorescence, higher = more signal;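 also: z combines 667 nm emission intensity with signal-to-noise across three replicate slides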
[9] = anti-His antibody binders, primary screen, artefact control for SMM control protein annotation, biochemical, small-molecule microarray, 635 nm fluorescence (AID 1128); settings: anti-His Alexa647 antibody binding, higher = more signal;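 also: score merges feature fluorescence with signal-to-noise for each printed compound spot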
[10] = system: Human papillomavirus type 1a E7 protein (residues 1-88); test: HPV1a E7 small-molecule binders, primary screen, biochemical, small-molecule microarray, residues 1-88, 635 nm (AID 1129); settings: small-molecule microarray binding, fluorescence 635 nm; higher = more signal
[11] = target: Focal adhesion kinase 1 (Homo sapiens) (UniProt Q05397); test: small-molecule microarray binders of FAK, primary screen, biochemical, 635/667 nm fluorescence, BSA, DTT (AID 1130); settings: PTK2 binding, 635 nm fluorescence, higher = more signal;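 also: composite of spot emission at 667 nm and signal to noise over triplicate slides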
[12] = system: Fibrinogen (Alexa647-labelled); test: fibrinogen binders on compound microarrays, profiling panel, artefact control for SMM control-protein annotation, biochemical, small-molecule microarray, 635/667 nm fluorescence (AID 1131); settings: fibrinogen-A647 binding fluorescence, higher = more signal;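 also: z-score merges 667 nm fluorescence with per-spot signal-to-noise over triplicate slides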
[13] = target: Follistatin (Homo sapiens) (UniProt P19883); test: follistatin binders on small-molecule microarrays, primary screen, biochemical, small-molecule microarray, 635/667 nm fluorescence (AID 1132); settings: FST binding, 635 nm fluorescence, higher = more signal
[14] = target: Fibroblast growth factor 2 (Homo sapiens) (UniProt P09038); test: FGF2 binders on small-molecule microarrays, primary screen, biochemical, small-molecule microarray, 635/667 nm fluorescence (AID 1133); settings: small-molecule microarray binding, FGF2, fluorescence 635/667; higher = more signal
[15] = mitochondrial membrane potential change in A549 cells, profiling panel, cell-based, JC-1 fluorescence, basal, 24 h, 100 nL (AID 1138); settings: higher = more signal;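 also: A549 lung adenocarcinoma cells under basal conditions with no added stimulus; test concentration not given here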
Lefty1 = Lefty1 binders on small-molecule microarrays, primary screen, biochemical, small-molecule microarray, 635/667 nm fluorescence (AID 1139); settings: small-molecule microarray binding, fluorescence 635/667; higher = more signal
[16] = system: wheat germ agglutinin (Triticum aestivum), Alexa647-labelled; test: wheat germ agglutinin binders on compound microarrays, profiling panel, artefact control for SMM control-protein annotation, biochemical, small-molecule microarray, 635/667 nm fluorescence (AID 1140); settings: WGA-A647 binding, 635 nm fluorescence, higher = more signal;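 also: score merges 667 nm feature emission with signal to noise over triplicate slides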
[17] = target: Luciferin 4-monooxygenase (Photinus pyralis) (UniProt P08659); test: firefly luciferase enzyme inhibitors, primary screen, biochemical, luminescence, purified enzyme, 2006 set (AID 1141); settings: SteadyGlo luminescence, 30 min, higher = more signal, called active from +8 up or from −8 down;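 also: cell-free assay with purified firefly luciferase at 100 ng per well in PBS; test concentration not given here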
Sequence of Luciferin 4-monooxygenase (Photinus pyralis) (P08659 whole entry, looked up): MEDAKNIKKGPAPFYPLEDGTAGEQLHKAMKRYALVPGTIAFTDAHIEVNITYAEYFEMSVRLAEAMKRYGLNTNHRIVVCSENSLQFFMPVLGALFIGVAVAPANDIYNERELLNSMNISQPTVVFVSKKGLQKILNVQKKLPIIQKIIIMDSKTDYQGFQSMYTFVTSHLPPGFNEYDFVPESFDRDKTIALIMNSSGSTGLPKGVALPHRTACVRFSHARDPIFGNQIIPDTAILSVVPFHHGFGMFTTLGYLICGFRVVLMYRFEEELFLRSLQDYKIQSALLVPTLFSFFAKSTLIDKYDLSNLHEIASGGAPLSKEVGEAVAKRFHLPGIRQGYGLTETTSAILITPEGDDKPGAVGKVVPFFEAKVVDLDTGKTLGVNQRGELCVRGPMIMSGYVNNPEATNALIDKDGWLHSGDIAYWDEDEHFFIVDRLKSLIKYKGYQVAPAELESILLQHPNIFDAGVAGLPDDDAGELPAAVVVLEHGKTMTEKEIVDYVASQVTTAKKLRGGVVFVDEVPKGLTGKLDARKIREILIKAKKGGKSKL

Sequence of Focal adhesion kinase 1 (Homo sapiens) (Q05397 whole entry, looked up): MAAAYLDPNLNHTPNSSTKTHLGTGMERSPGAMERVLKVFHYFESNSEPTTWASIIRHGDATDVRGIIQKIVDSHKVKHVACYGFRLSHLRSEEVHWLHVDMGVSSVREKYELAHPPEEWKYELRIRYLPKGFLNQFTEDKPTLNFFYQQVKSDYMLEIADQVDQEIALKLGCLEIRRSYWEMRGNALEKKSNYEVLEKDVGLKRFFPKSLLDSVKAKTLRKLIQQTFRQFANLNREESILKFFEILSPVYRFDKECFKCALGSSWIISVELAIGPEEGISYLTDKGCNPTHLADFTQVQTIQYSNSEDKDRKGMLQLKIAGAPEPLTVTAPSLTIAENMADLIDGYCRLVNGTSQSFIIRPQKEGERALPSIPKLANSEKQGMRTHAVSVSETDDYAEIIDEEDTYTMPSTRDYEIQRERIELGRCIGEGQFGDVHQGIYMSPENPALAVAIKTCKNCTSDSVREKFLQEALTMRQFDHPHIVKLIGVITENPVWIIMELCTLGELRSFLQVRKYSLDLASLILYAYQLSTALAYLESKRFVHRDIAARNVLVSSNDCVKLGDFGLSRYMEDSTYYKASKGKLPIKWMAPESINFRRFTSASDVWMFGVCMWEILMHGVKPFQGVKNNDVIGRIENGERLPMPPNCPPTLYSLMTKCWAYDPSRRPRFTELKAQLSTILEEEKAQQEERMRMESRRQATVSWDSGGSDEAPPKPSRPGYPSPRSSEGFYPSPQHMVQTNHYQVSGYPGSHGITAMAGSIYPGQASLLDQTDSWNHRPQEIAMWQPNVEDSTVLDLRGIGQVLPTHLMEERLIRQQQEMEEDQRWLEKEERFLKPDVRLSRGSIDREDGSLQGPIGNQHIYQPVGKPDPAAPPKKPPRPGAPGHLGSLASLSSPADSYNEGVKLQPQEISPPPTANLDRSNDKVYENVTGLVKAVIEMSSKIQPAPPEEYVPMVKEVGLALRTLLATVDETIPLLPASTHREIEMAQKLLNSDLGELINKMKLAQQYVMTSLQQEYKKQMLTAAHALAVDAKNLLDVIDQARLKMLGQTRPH
Sequence of Albumin (Bos taurus) (P02769 whole entry, looked up): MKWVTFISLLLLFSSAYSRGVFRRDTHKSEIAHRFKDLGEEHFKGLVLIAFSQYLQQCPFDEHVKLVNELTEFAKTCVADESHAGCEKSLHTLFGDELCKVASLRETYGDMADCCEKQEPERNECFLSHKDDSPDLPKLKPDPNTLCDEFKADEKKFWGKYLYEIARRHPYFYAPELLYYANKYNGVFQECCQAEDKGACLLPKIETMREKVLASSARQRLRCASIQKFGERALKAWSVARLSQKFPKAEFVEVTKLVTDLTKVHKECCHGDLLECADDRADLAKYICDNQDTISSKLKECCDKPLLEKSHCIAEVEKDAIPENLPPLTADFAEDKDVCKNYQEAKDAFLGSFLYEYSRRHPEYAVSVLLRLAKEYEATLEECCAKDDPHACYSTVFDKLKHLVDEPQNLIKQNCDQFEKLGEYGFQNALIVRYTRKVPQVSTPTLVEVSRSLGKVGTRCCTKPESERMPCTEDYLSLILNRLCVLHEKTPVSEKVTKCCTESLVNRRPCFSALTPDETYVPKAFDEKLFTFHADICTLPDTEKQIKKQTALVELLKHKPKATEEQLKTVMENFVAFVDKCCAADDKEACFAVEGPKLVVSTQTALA
Sequence of Concanavalin-A (Canavalia ensiformis) (P02866 whole entry, looked up): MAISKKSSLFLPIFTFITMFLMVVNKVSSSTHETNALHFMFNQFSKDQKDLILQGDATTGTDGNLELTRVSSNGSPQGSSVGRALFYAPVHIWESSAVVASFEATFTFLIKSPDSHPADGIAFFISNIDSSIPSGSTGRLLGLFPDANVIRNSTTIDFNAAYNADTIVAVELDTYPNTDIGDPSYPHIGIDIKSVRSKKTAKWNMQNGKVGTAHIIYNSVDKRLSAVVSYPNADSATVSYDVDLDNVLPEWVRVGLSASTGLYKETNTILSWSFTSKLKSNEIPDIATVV
Sequence of Follistatin (Homo sapiens) (P19883 whole entry, looked up): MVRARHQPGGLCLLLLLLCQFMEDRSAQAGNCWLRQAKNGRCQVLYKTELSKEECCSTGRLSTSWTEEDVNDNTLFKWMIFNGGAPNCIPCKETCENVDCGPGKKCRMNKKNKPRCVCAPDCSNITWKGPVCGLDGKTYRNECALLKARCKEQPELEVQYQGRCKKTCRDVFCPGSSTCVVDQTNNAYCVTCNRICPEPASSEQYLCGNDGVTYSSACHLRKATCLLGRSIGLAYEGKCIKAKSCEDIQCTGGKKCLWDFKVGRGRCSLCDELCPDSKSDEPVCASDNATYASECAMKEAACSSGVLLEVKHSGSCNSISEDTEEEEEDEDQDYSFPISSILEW
Sequence of Fibroblast growth factor 2 (Homo sapiens) (P09038 whole entry, looked up): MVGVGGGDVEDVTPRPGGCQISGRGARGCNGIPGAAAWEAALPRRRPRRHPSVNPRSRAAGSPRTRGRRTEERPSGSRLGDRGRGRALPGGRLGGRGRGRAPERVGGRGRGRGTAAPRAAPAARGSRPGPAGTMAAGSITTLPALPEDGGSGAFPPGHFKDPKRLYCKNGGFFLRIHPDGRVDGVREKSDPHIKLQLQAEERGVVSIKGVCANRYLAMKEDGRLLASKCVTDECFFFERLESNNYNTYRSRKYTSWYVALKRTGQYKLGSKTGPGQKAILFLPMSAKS

SMILES	composite z-score (Albumin (Bos taurus))	composite Z-score [1]	composite z-score [2]	composite z-score [3]	composite z-score [4]	composite z-score [5]	composite z-score [6]	composite z-score (Sam68 (KHDRBS1))	composite z-score [7]	composite z-score [8]	composite z-score [9]	composite z-score [10]	composite z-score [11]	composite z-score [12]	composite z-score [13]	composite z-score [14]	z-score [15]	composite z-score (Lefty1)	composite z-score [16]	z-score [17]
COC(=O)[C@@]1(Cc2ccc(OC)cc2)[C@H]2c3cc(C(=O)N4CCCC4)n(Cc4ccc(C(F)(F)F)nc4)c3C[C@H]2CN1C(=O)c1ccccc1	0.948	-0.325 (inactive)	0.361	0.0224	0.737	0.297	0.511	0.524	-0.249	-0.308	1.4	1.22	1.14	0.683	0.0995	-0.342	0.939	0.087	0.902	-7.63 (inactive)
COc1ccc([Si](C)(C)[C@@H]2[C@@H](CC(=O)N3CCC[C@H]3CO)O[C@]3(C(=O)N(Cc4cccc(N5CCCCC5=O)c4)c4ccccc43)[C@H]2C)cc1	-0.101	1.39 (inactive)	-0.0098	-0.127	0.583	1.97	0.433	1.07	0.781	1.11	2.54	1.03	0.0576	0.641	0.767	0.473	0.218	1.23	0.307	-1.86 (inactive)
C=C(COC)C(=O)CC[C@@H](OC(=O)c1ccccc1-c1ccccc1C(=O)O)c1ccc(OCCO)cc1	-0.238	0.081 (inactive)	-0.0491	-0.154	0.784	0.113	0.238	0.576	0.319	-0.0355	-0.0978	-0.0905	-0.0142	-1.48	1.45	1.42	0.0645	1.48	0.595	-3.04 (inactive)
COc1ccc(C(=O)Nc2ccc(CN3C(=O)[C@@]4(O[C@@H](CCn5cc(CCO)nn5)[C@H]([Si](C)(C)c5ccc(OC)cc5)[C@H]4C)c4ccccc43)cc2)cc1	0.264	0.32 (inactive)	0.0276	-0.0895	0.348	0.822	0.116	1.32	0.919	1.09	1.17	1.17	0.749	0.874	1.35	1.21	-0.326	1.1	0.522	-0.162 (inactive)
C=CCC(OC(C)=O)[C@@H]1[C@@H](N(Cc2ccc(-c3ccccc3)cc2)C(=O)c2cccc3ccccc23)c2cc(OCCCO)ccc2N1C(=O)Cc1ccc(OC)cc1 (stereo not given in full)	-0.276	-0.064 (inactive)	0.222	0.0092	-0.208	-0.212	-0.338	-0.205	0.475	-0.0975	0.118	-0.0598	-0.109	0.698	0.921	0.285	0.508	0.0844	0.175	0.706 (inactive)
C=CCNC(=O)[C@H]1[C@@H]2C(=O)O[C@@H](c3ccccc3)[C@@H](c3ccccc3)N2[C@@H](c2ccc(OCCO)cc2)[C@]12C(=O)Nc1ccc(C#CC3(O)CCCCCC3)cc12	0.483	0.238 (inactive)	0.257	0.0111	0.184	1.29	1.09	1.34	0.721	1.13	1.26	1.18	0.358	0.932	1.14	1.13	0.38	1.3	0.651	-1.96 (inactive)
CO[C@H]1O[C@H](CO)[C@@H](OC(=O)Nc2ccccc2)[C@H](OC(=O)Nc2ccccc2)[C@H]1OC(=O)Nc1ccccc1	0.729	-0.375 (inactive)	-0.0918	-0.0567	0.521	2.45	0.373	1.3	-0.0958	1.15	2.2	1.26	0.972	1.01	0.943	1.02	0.281	0.389	0.791	1.15 (inactive)
O=C1[C@H]2C=C(I)[C@H](C[C@@H]2OCCCCCCO)[C@@]12CO2	0.683	0.047 (inactive)	0.0876	-0.112	0.751	-0.298	-0.16	-0.747	1.24	-1.05	-0.624	-0.334	-0.0716	-0.312	1.12	0.888	0.368	1.07	-0.291	0.683 (inactive)
COc1ccc([Si](C)(C)[C@@H]2[C@@H](CC(=O)N3Cc4ccccc4C[C@H]3CO)O[C@]3(C(=O)N(Cc4ccc(N5CCOC5=O)cc4)c4ccccc43)[C@H]2C)cc1	-0.289	1.54 (inactive)	0.0803	-0.128	0.624	1.12	0.313	1.27	1.26	1.16	1.74	0.986	0.239	0.55	1.32	1.49	0.138	1.53	0.914	-0.912 (inactive)
CC(C)NC(=O)[C@@]1(C)c2ccccc2C(=O)N(Cc2ccccc2)[C@H]1c1ccc(CO)cc1	0.489	-0.621 (inactive)	-0.432	-0.153	0.692	1.86	0.329	0.696	-1.6	0.537	2.31	0.244	-0.226	-0.722	-0.4	-0.719	0.648	-0.189	0.948	-1.09 (inactive)
